For 89 compounds, survival results are on record in PubChem BioAssay AID463173 (ICCB-Longwood Screening Facility, Harvard Medical School, 2010).

About 1,700 (3.3%) of roughly 52,000 compounds were called active. Rule as the data show it: active = survival mostly below about 52% (no sharp cut-off); inactive = mostly above about 56%. What follows is part of a selection rich in actives, with near analogues and random picks from the rest.

The assay relates to Wild type. Nature of the assay: growth inhibition of S. aureus wild type versus tarO mutant, primary screen, teichoic acid synthesis inhibitors, RN4220, OD600 (AID 463173). As to conditions: S. aureus RN4220 wild type/DeltatarO growth, OD600, 18 h, active compounds read low, screened at 18.75 µg/mL (by protocol).
Regarding `COc1ccccc1CN1CCNC(=O)C1=O`, the survival is 77% (inactive).

For the compound `Cc1ccc2c(c1)c1c3n2CCN(C(=O)CN2CCN(C(=O)c4ccco4)CC2)C3CCC1` (centres undefined), the survival is 126% (inactive). With `Cc1ccc(NC(=O)C2CCCN2S(=O)(=O)c2ccc3c(c2)CCCC(=O)N3)cc1Cl` (centres undefined) the figure was 113% (inactive). To `COc1ccc(NC(=O)c2cccn2-c2nnc(N3CCCCC3)s2)c(OC)c1` belongs 73% (inactive).

Consider `CC(=O)c1cccc(NC(=O)CCCSc2nc(-c3ccco3)cc(C(F)(F)F)n2)c1`, for which the survival is 52% (inactive). For the compound `O=C(Nc1ccc(F)cc1F)C(Cc1ccccc1)N1Cc2ccccc2C1=O` (centres undefined), the survival is -6% (active).

`CC(C)(C)OC(=O)N1CCC(c2c(C(=O)N3CCN(c4ncccn4)CC3)cnn2-c2ccc(F)cc2F)CC1`: the survival was 1% (active).

For `CCn1c2c(c(=O)n3ncc(C(=O)Nc4ccc(F)c(Cl)c4)c13)CN(Cc1ccc(OC)cc1)CC2`, the survival was -1% (active).

As to `Cc1cc(C)cc(NS(=O)(=O)c2ccc3[nH]cc(C(=O)NC4CCCCC4)c(=O)c3c2)c1`, the survival was 27% (inactive).

Regarding `CCCCN1C(=O)C(O)(CC(=O)c2ccc(C)cc2C)c2cc(Br)ccc21` (centres undefined), the survival is 1% (active). With `CCOc1ccc(C(CC(=O)Nc2cc(C)c(Cl)cc2OC)N2Cc3ccccc3C2=O)cc1OC` (centres undefined) the figure was 65% (inactive); with `O=C(Nc1nnc(S(=O)(=O)N2CCc3ccccc32)s1)c1ccccc1Cl`, 23% (inactive); with `CCOc1cccc(CC(=O)N2CCc3c([nH]c4ccccc34)C2c2ccccc2)c1OCC` (centres undefined), 81% (inactive). With `CC(C)=CCc1c(O)cc(O)c2c1OC(c1ccccc1)CC2=O` (centres undefined), the survival is 1% (active). On to `CCC(=O)Nc1ccc(CC)cc1-c1nc2ccccc2n(CC(=O)Nc2ccccc2C)c1=O`, for which the survival was 88% (inactive).

For `Cc1ccc(CCNC(=O)C2CCCN(Cc3nc(-c4cccc(Cl)c4)oc3C)C2)cc1` (centres undefined), the survival is 9% (active). With `COC(=O)c1ccccc1NC(=O)Cn1c(=O)n(-c2cccc(OC)c2)c(=O)c2c(C)c(C(=O)N(C)C)sc21` the figure was 121% (inactive); with `Cc1nc(-c2ccc(S(=O)(=O)NCc3ccc(F)cc3)cc2)co1`, 68% (inactive); with `Cc1nnc(NC(=O)CSc2nccn2Cc2ccc(Cl)cc2)s1`, 118% (inactive). With `Cc1ccc2nc(N3CCN(c4ccccc4F)CC3)c3nnnn3c2c1` the figure was 76% (inactive).

With `Cn1c(COc2ccccc2Br)nc2ccccc21`, the survival was 106% (inactive).

In the case of `COc1ccc(CNC(=O)c2ccc3c(c2)N(Cc2ccc(C)cc2)CCS3)cc1`, the survival was 93% (inactive). Take `CCOC(=O)CSc1nc2sc3c(c2c(=O)n1Cc1ccccc1)CC(C)CC3` (centres undefined): the survival was 68% (inactive).

For the compound `COc1ccc(C(=O)NC(c2ccc(Cl)cc2)c2cc(Cl)c3cccnc3c2O)cc1` (centres undefined), the survival is 79% (inactive). As for `O=C(NCCO)C(=O)NCC(c1ccc2c(c1)OCO2)N1CCOCC1` (centres undefined), the survival was 59% (inactive). With `CN(Cc1nc(-c2ccc(Cl)cc2)no1)S(=O)(=O)c1ccccc1`, the survival is 82% (inactive).

With `COc1ccc(C2c3c(-c4c(C)cc(C)cc4O)n[nH]c3C(=O)N2Cc2ccco2)cc1` (centres undefined), the survival was 15% (inactive). Regarding `Cc1cc(C(=O)N2CCN(c3cc(Cl)ccc3C)CC2)c2c(C)nn(-c3ccccc3)c2n1`, the survival was 136% (inactive).

Regarding `O=C(CSc1nc2ccsc2c(=O)n1-c1ccc(Br)cc1)NCc1ccccc1`, the survival is 80% (inactive). `CCCCN1CC(c2nc3ccccc3n2CCCCOc2ccc(C)cc2C)CC1=O` (centres undefined): the survival is -5% (active).

Take `CCOC(=O)c1ccc(N=C2NC(=O)/C(=C/c3ccc(N4CCOCC4)cc3)S2)cc1`: the survival is 107% (inactive).

Regarding `Cc1ccc(-n2nnc3c(sc4nc(C)c(C)cc43)c2=O)cc1Cl`, the survival was 84% (inactive). As to `CCOc1ccccc1NS(=O)(=O)c1ccc2c(c1)oc(=O)n2C`, the survival is 82% (inactive). For the compound `CCOc1ccccc1CC1C(=O)Nc2ccc(Br)cc21` (centres undefined), the survival is 73% (inactive). Regarding `Cc1cc(C)c(NC(=O)C(=O)NCCc2csc(-c3ccc(F)cc3)n2)c(C)c1`, the survival was 76% (inactive). As to `Cc1ccc(C(=O)NCC(c2ccco2)S(=O)(=O)c2ccccc2)cc1C` (centres undefined), the survival is 72% (inactive). As for `COc1ccc(-c2c[n+](=O)c3c(n2[O-])CCC3)cc1`, the survival is 103% (inactive).

On to `CC(=O)Nc1ccc(S(=O)(=O)NC2=NCN(C(C)C)CN2)cc1`, for which the survival was 143% (inactive). Regarding `CC1=Nc2ccccc2N=C(C)C1`, the survival was 115% (inactive). On to `c1ccc(Cn2nnnc2C(c2cccnc2)N2CCN(c3ccccc3)CC2)cc1` (centres undefined), for which the survival is 113% (inactive). For the compound `CCOC(=O)c1ccc(NC(=O)CCCn2c(=O)c3cccn3c3ccccc32)cc1`, the survival was 78% (inactive). To `CCN(CC)c1ccc(NC(=O)CN2C(=O)c3cccnc3Oc3ccccc32)c(C)c1` belongs 135% (inactive); to `Cc1c(Cl)ccc2sc(N3CCN(C(=O)CS(=O)(=O)c4ccccc4)CC3)nc12`, 124% (inactive).

As for `COc1ccccc1N1CCN(c2ncnc3c2cnn3-c2ccc(C)cc2)CC1`, the survival was 63% (inactive). As for `COc1ccc(N2CCN(c3oc(/C=C/c4ccccc4OC)nc3C#N)CC2)cc1`, the survival is 86% (inactive).

As to `OCCNc1nc(-c2cccnc2)nc2ccccc12`, the survival was 119% (inactive). `COc1ccc(-c2cc(C(F)(F)F)nc(NCc3ccc(F)cc3)n2)cc1`: the survival is -5% (active).

In the case of `Cc1ccc(Nc2c(-c3ccsc3)nc3c(C)cccn23)cc1`, the survival was -3% (active). Regarding `Cc1ccc(OC(=O)c2cc(-c3ccccc3)nc3ccc(C)cc23)cc1`, the survival is 61% (inactive).

For `O=C(CSc1nccn1Cc1ccccc1)Nc1ccc2c(c1)OCO2`, the survival is 138% (inactive).

Consider `CCc1ccc(NC(=O)Cn2cnc3sc(C)c(S(=O)(=O)N4CCN(c5ccccc5OC)CC4)c3c2=O)cc1`, for which the survival was 138% (inactive). In the case of `COc1ccccc1N1CCN(c2ncnc3c2cnn3-c2cc(Cl)ccc2C)CC1`, the survival is 136% (inactive). To `Oc1cc2ccsc2c2ccccc12` belongs 18% (active); to `CCn1c(=O)c2cc(C(=O)N3CCN(c4cccc(OC)c4)CC3)sc2c2ccccc21`, 69% (inactive). To `O=c1c(=O)n(-c2ccccc2)ccn1Cc1cccc(C(F)(F)F)c1` belongs 108% (inactive). Turning to `COCCCNC(=O)c1ccc2c(c1)N(Cc1ccccc1)C(=O)c1ccccc1S2`, the survival was 75% (inactive). As for `CN(C)CCCN(C(=O)c1ccc(Br)s1)c1nc2ccc(F)cc2s1`, the survival was -6% (active). Take `COc1ccc(OCc2nc(-c3ccc(OC)c(OC)c3)no2)cc1`: the survival is 70% (inactive).

Turning to `O=c1cc(-c2ccccc2)nc(SCc2nc(-c3ccc(C(F)(F)F)cc3)no2)[nH]1`, the survival was 150% (inactive).

As for `Cc1ccc(C(=O)Nc2ccc(C(=O)O)cc2)cc1S(=O)(=O)Nc1ccccc1`, the survival was 73% (inactive). Take `CCOC(=O)N1CCN(C(=O)c2cnn(-c3cccc(F)c3)c2-n2cccc2)CC1`: the survival was 81% (inactive).

In the case of `Cc1cccc(N(C)C(=O)Cn2cnc3nc4c(cc3c2=O)CCCC4)c1`, the survival is -1% (active). On to `CC(C)c1ccc(C(=O)Nc2ccc(-c3nc4ccccc4s3)c(Cl)c2)cc1`, for which the survival is 141% (inactive). As for `Cc1ccc(NS(=O)(=O)c2ccc3[nH]c4c(c3c2)CCCCCC4)cc1Cl`, the survival was 71% (inactive). With `O=Nc1c(O)n2c3c(cccc13)CCC2` the figure was 124% (inactive); with `CCOc1ccc2nc(N3CCCC(C(=O)Nc4ccc(OC)c(Cl)c4)C3)sc2c1` (centres undefined), 89% (inactive); with `CCOC(=O)c1c(NC(=O)c2ccc(OC)c(OC)c2)sc2c1CCCCC2`, 69% (inactive). To `Cc1ccc(CNS(=O)(=O)c2c(C(=O)N3CCC(C)CC3)c(C)n(C)c2C)cc1` belongs 76% (inactive); to `Cc1ccc(NC(=O)Cn2c(=O)n(Cc3nc(C)no3)c(=O)c3cc4c(cc32)OCO4)cc1`, 90% (inactive). As to `COc1ccc(C(=O)Nc2ccc(-c3nnc4n3CCCCC4)cc2)cc1`, the survival was -3% (active). With `Cc1ccc(S(=O)(=O)c2c(O)cc(C)c(NS(=O)(=O)c3ccc(Cl)cc3)c2C)cc1` the figure was 105% (inactive); with `CCc1ccccc1NC(=O)c1ccc(Cn2nc(N3CCN(c4ccccc4)CC3)ccc2=O)o1`, 70% (inactive). With `CCCOc1ccccc1Cn1c(=O)sc2ccccc21` the figure was -5% (active); with `CC1CCCN(S(=O)(=O)c2ccc(N)cc2)C1` (centres undefined), 109% (inactive).

For the compound `O=C(CSc1nc(-c2ccccc2F)nc2cc(=O)[nH]n12)Nc1cccc(C(F)(F)F)c1`, the survival was 69% (inactive). With `O=C1CC(c2nnc(Cc3cccc(Cl)c3)o2)CN1c1ccccc1` (centres undefined) the figure was 113% (inactive); with `Cc1cc(C(=O)O)c2c(=O)n(C)c(=O)n(C)c2n1`, 81% (inactive). In the case of `Cc1ccc(-n2ncc(C(=O)NCc3ccco3)c2C2CCN(C(=O)OC(C)(C)C)CC2)cc1C`, the survival is 72% (inactive). Take `Cc1ccc(-c2nn3c(-c4ccc(C)cc4)nnc3c3ccccc23)cc1`: the survival is 20% (active). As for `Cc1nc2nc(NCc3ccc(Br)cc3)[nH]n2c(=O)c1Cc1ccccc1`, the survival was 63% (inactive). Turning to `CCC(C)NC(=O)Cn1c(=O)n(-c2cc(OC)cc(OC)c2)c(=O)c2ccccc21` (centres undefined), the survival is 94% (inactive).

As to `Cc1cc(C)cc(N2C(=O)N(Cc3cc(=O)n4ccccc4n3)c3ccccc3S2(=O)=O)c1`, the survival is 127% (inactive). Turning to `CCOC(=O)c1ccc(NC(=O)CCn2ccc(C)n2)cc1`, the survival is 110% (inactive). For `CCCCOc1cccc(C2c3c(oc4ccccc4c3=O)C(=O)N2c2ccccn2)c1` (centres undefined), the survival is 68% (inactive). As for `Cc1c(-c2nsc(NC(=O)c3cccc(Cl)c3)n2)nnn1-c1ccccc1C(F)(F)F`, the survival was -6% (active). To `CCc1ccccc1NC(=O)c1noc2c1CC(C(C)(C)C)CC2` (centres undefined) belongs -11% (active).

Turning to `O=c1sc2ccccc2n1CCc1ccccc1`, the survival was 108% (inactive). For `Cc1cccc(Cn2cccc2CNS(=O)(=O)c2ccccc2F)c1`, the survival was -4% (active).

In the case of `Cc1ccc(CS(=O)(=O)c2ncc(Cl)c(C(=O)Nc3nc4ccc(F)cc4s3)n2)cc1`, the survival was 20% (inactive).
